# Data taken from PubChem BioAssay.
# Target: Concanavalin-A (Canavalia ensiformis) (UniProt P02866)
# Assay: compounds binding concanavalin A lectin – biochemical, small-molecule microarray, Alexa647 label, 635 nm, artefact control for SMM control protein annotation, primary screen (AID 1127);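 note: z combines 667 nm emission intensity with signal-to-noise across three replicate slides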
# Settings: ConA-A647 binding fluorescence, higher = more signal
# Chain of Concanavalin-A (Canavalia ensiformis) (P02866 whole entry, looked up): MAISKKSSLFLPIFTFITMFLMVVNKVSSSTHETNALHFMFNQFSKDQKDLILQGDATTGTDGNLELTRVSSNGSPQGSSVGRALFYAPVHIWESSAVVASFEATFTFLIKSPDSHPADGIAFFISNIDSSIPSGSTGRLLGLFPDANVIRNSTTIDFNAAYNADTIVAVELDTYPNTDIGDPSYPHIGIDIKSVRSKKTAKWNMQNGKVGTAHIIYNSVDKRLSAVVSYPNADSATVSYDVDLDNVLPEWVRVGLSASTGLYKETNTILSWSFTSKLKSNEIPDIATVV
row,SMILES,composite z-score
1,Cc1nc2cc(Br)ccc2c(=O)n1Cc1cccc(O)c1,0.799
2,C=C[C@@H](C)[C@H](O)c1ccc(OCCO)cc1,-1.01
3,C=CCN1C(=O)[C@]2(O[C@H](CCO)[C@@H]([Si](C)(C)c3ccc(OC)cc3)[C@@H]2C)c2cc(NC(=O)c3ccc(OC)cc3)ccc21,0.689
4,CCOC(=O)C[C@H]1[C@H](OC(=O)c2cc3ccccc3oc2=O)[C@@H](NC(=O)c2ccc3ccccc3c2)c2cc(OCCCO)ccc2N1C(=O)Cc1ccc(OC)cc1,0.69
5,COc1ccc(C#Cc2ccc3c(c2)[C@]2(C(=O)N3)[C@H](c3ccc(OCCO)cc3)N3[C@H](c4ccccc4)[C@H](c4ccccc4)OC(=O)[C@H]3[C@@H]2C(=O)N2CCc3cc(OC)c(OC)cc3C2)cc1,1.09
6,COC(=O)c1c2oc(c1C(=O)OC)C(=O)N1CCC[C@H]1Cn1nncc1CN(Cc1ccccc1)C(=O)N[C@H](CO)CC2,0.125
7,COC(=O)C(CC#Cc1ccc2c(c1)[C@]1(C(=O)N2)[C@H](c2ccc(O)cc2)N2[C@H](c3ccccc3)[C@H](c3ccccc3)OC(=O)[C@H]2[C@@H]1C(=O)N1CCCCCCC1)C(=O)OC,1.14
8,C=C[C@H](C)[C@H](OC(=O)Nc1ccc(OC)cc1)c1ccc(OCCO)cc1,-1.35
9,[N-]=[N+]=NC[C@H](Cc1ccccc1)NC(=O)c1ccccc1,-0.855
10,COc1ccc([Si](C)(C)[C@H]2[C@H](CC(=O)N3Cc4ccccc4C[C@H]3CO)O[C@@]3(C(=O)N(Cc4ccc(N5C(=O)c6cccc7cccc5c67)cc4)c4ccccc43)[C@@H]2C)cc1,1.08
